Test results: PubChem BioAssay (Tox21)
Where “and” joins values, the source holds several entries; their conditions need not be identical. Identical values can stand only once. Results filed as inconclusive are left out. Calls of active or inactive are those of the source. Unless noted, calls follow the shape of the dose curve; as a rule, active = well fitted curve in the direction sought with a large enough effect in the repeat runs; inconclusive = weak or mixed curves; inactive = no such curve, though single readings can be large; an effect the other way counts as inactive or inconclusive.

Legend:
[1] = qHTS assay to test for compound auto fluorescence at 535 nm (green) in HEK293 cells (AID 720680)
[2] = qHTS assay to test for compound auto fluorescence at 535 nm (green) in HEK293 cell free culture (AID 720682)
In short: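 No cells present: wells hold DMEM supplemented with 10% FBS, into which compound or vehicle is pinned. Green emission is then recorded (485 nm excitation, 535 nm emission) and scaled to fluorescein.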

[3] = qHTS assay to test for compound auto fluorescence at 590 nm (red) in HEK293 cell free culture (AID 720683)
In short: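 Red-channel autofluorescence of compounds in culture medium (DMEM, 10% FBS), no cells, measured at 540/590 nm. Rose Bengal sodium is the reference fluorophore for equivalence.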

[4] = qHTS assay to test for compound auto fluorescence at 590 nm (red) in HepG2 cell free culture (AID 720684)
In short: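 Cell-free; medium MEM + 10% FBS; compound or DMSO added by pintool; read Ex 540/Em 590 nm; Rose Bengal sodium as red reference fluorophore.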

[5] = qHTS assay to test for compound auto fluorescence at 460 nm (blue) in HepG2 cell free culture (AID 720685)
In short: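 Cell-free plates of MEM plus 10% FBS received 23 nL compound or DMSO vehicle; blue-channel (405/460 nm) intensity scored against triamterene as reference fluorophore.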

[6] = qHTS assay to test for compound auto fluorescence at 535 nm (green) in HepG2 cell free culture (AID 720686)
[7] = qHTS assay to test for compound auto fluorescence at 460 nm (blue) in HepG2 cells (AID 720687)
In short: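 Blue-channel autofluorescence (Ex/Em 405/460 nm, triamterene-equivalent) was measured after 1 hr compound exposure at 37 C, 5% CO2. Cells were HepG2, plated overnight at 37 C in MEM plus 10% FBS.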

[8] = target: Glucocorticoid receptor (Homo sapiens) (UniProt P04150); experiment: qHTS assay to identify small molecule agonists of the glucocorticoid receptor (GR) signaling pathway (AID 720691; active = well fitted activation curve with a large enough effect in the signal ratio in the repeat runs, not every such curve was filed as active; the % refers to the signal ratio)
Glucocorticoid receptor (Homo sapiens), sequence (P04150 whole entry, looked up): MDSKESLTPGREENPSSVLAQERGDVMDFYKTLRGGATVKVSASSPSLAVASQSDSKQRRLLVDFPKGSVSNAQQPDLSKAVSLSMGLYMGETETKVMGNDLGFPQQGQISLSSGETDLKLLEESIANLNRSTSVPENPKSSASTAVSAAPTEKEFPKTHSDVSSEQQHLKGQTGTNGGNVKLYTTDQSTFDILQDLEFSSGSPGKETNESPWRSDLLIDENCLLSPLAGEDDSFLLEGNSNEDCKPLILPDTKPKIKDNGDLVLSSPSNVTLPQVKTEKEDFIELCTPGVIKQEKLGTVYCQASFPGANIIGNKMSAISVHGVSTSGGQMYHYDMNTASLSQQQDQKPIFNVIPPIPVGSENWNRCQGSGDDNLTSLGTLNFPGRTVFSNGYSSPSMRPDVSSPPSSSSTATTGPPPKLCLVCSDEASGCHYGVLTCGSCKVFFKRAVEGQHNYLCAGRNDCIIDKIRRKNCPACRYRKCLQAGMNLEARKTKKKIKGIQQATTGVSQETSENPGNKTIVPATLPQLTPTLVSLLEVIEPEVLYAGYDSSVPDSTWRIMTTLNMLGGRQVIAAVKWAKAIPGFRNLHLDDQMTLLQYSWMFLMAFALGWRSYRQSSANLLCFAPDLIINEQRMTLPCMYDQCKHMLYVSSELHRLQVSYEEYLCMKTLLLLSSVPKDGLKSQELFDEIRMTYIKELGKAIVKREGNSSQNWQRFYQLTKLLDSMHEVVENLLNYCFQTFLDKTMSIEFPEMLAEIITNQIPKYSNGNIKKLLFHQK
In short: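 A HeLa cervical cancer line expressing GR and a glucocorticoid response element-driven beta-lactamase gene is treated with compounds for 18 h; LiveBLAzer B/G FRET substrate is then applied and fluorescence read.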

[9] = target: Glucocorticoid receptor (Homo sapiens) (UniProt P04150); experiment: qHTS assay to identify small molecule antagonists of the glucocorticoid receptor (GR) signaling pathway (AID 720692; active = well fitted inhibition curve with a large enough effect in the signal ratio in the repeat runs, not every such curve was filed as active; the % refers to the signal ratio)
In short: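 GRE-bla HeLa line, dex-stimulated (5 nM final). Compound exposure 18 h, 37 C. Beta-lactamase FRET read after 2 h RT substrate.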

[10] = qHTS assay to identify small molecule antagonists of the glucocorticoid receptor (GR) signaling pathway - cell viability counter screen (AID 720693); also: nearly all actives have a fitted effect of over 55% in size
[11] = qHTS assay for identifying genotoxic compounds that show differential cytotoxicity against isogenic chicken DT40 cell lines with known DNA damage response pathways - wild type cell line (AID 743012); also: nearly all actives have a fitted effect of over 60% in size; also: potency is read from the fitted curve at half-maximal effect
In short: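 300 wt DT40 cells/well; cpd (DMSO) pintool-transferred after ~0.5 h at 37 C/5% CO2; 40 h incubation; CellTiter-Glo added, 30 min RT; luminescence read.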

[12] = qHTS assay for identifying genotoxic compounds that show differential cytotoxicity against isogenic chicken DT40 cell lines with known DNA damage response pathways - Rad54/Ku70 mutant cell line (AID 743015); also: nearly all actives have a fitted effect of over 60% in size; also: potency is read from the fitted curve at half-maximal effect
[13] = qHTS assay to identify small molecule antagonists of the androgen receptor (AR) signaling pathway - cell viability counter screen (AID 743033; also: nearly all actives have a fitted effect of over 45% in size)
[14] = qHTS assay to identify small molecule antagonists of the androgen receptor (AR) signaling pathway using the MDA cell line - cell viability counter screen (AID 743041; also: nearly all actives have a fitted effect of over 45% in size)
In short: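 Viability read by CellTiter-Fluor fluorescence in the same wells as the antagonist screen, added after 15.5 h of a 16 h, 37C exposure. Human breast carcinoma MDA-kb2 AR-luc cells, compounds co-dosed with agonist R1881.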

[15] = qHTS assay to identify small molecule antagonists of the thyroid receptor (TR) signaling pathway - cell viability counter screen (AID 743064); also: nearly all actives have a fitted effect of over 50% in size
In short: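 Rat GH3 pituitary tumor cells stably expressing two TR response elements driving luciferase were plated, rested 4 h, then dosed with library compounds and T3 (1 nM final). After 23.5 h at 37 °C, CellTiter-Fluor was added for 30 min and fluorescence recorded.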

[16] = qHTS assay for identifying genotoxic compounds that show differential cytotoxicity against isogenic chicken DT40 cell lines with known DNA damage response pathways - Rev3 mutant cell line (AID 743014); also: nearly all actives have a fitted effect of over 55% in size; also: potency is read from the fitted curve at half-maximal effect
[17] = target: Androgen receptor (Homo sapiens) (UniProt P10275); experiment: qHTS assay to identify small molecule agonists of the androgen receptor (AR) signaling pathway (AID 743036; active = well fitted activation curve with a large enough effect in the signal ratio in the repeat runs, with a control signal flat, not every such curve was filed as active; the % refers to the signal ratio)
Androgen receptor (Homo sapiens), sequence (P10275 whole entry, looked up): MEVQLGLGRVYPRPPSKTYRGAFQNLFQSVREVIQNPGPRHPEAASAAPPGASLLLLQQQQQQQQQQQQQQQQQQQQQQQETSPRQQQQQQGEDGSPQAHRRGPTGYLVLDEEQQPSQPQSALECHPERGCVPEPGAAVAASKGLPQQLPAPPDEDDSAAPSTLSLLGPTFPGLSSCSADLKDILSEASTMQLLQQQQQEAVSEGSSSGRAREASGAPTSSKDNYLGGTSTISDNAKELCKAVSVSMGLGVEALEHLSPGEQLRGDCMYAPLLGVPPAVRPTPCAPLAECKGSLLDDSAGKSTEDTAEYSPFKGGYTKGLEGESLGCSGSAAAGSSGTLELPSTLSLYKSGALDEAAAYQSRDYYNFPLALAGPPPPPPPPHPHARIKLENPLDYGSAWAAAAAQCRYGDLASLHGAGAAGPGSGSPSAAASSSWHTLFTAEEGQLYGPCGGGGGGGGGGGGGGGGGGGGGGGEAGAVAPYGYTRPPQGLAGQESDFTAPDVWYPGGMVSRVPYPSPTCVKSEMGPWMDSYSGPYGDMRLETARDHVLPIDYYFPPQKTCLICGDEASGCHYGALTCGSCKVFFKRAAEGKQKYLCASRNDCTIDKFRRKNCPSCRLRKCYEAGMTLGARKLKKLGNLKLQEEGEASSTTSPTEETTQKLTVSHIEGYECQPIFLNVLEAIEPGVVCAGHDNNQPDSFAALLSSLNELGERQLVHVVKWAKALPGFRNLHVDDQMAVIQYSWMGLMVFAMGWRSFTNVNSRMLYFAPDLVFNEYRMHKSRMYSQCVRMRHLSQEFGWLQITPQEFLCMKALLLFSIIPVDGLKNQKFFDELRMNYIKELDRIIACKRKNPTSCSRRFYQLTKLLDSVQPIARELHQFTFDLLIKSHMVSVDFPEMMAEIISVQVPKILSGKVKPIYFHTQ
In short: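 Quantitative HTS of the Tox21 10K library in HEK293 cells bearing a stably integrated UAS-controlled beta-lactamase reporter. Compound exposure lasted 16 h at 37C. Reporter activity was detected by FRET substrate fluorescence after 2 h at room temperature.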

[18] = target: Androgen receptor (Homo sapiens) (UniProt P10275); experiment: qHTS assay to identify small molecule agonists of the androgen receptor (AR) signaling pathway using the MDA cell line (AID 743040; also: nearly all actives have a fitted effect of over 20% in size)
In short: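 Luciferase agonist assay: 16 h compound exposure at 37C without CO2 in MDA-kb2 AR-luc cells, whose MMTV promoter responds to both AR and GR. Luminescence measured after 30 min room-temperature incubation with ONE-Glo.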

[19] = target: Androgen receptor (Homo sapiens) (UniProt P10275); experiment: qHTS assay to identify small molecule antagonists of the androgen receptor (AR) signaling pathway (AID 743035; active = well fitted inhibition curve with a large enough effect in the signal ratio in the repeat runs, not every such curve was filed as active; the % refers to the signal ratio)
In short: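 In this cell-based reporter screen, compounds were tested in concentration series against R1881-activated HEK293 cells expressing beta-lactamase under UAS control; after 16 h at 37C, FRET substrate was added and fluorescence read 2 h later.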

Measured: Potency

CCCN1CCC[C@@H]2Cc3[nH]ncc3C[C@H]21
inactive: [1] | [2] | [3] | [4] | [5] | [6] | [7] | [8] | [9] | [10] | [11] | [12] | [13] | [14] | [15]

C[C@H](CN1CCOCC1)C(C(=O)N1CCCC1)(c1ccccc1)c1ccccc1
active: [11] 33.2 µM | [16] 37.3 µM | [12] 59.1 µM
inactive: [1] | [2] | [3] | [4] | [5] | [6] | [7] | [8] | [9] | [10] | [13] | [17] | [18] | [14]

CN(C)C1CCCCC1
inactive: [1] | [2] | [3] | [4] | [5] | [6] | [7] | [8] | [9] | [11] | [12] | [13] | [14]

CCCCCCC(=O)CCCCCC/C=C/C[C@@H](O)[C@H](O)[C@@](N)(CO)C(=O)O
inactive: [1] | [2] | [3] | [4] | [5] | [6] | [7] | [8] | [9] | [10] | [13] | [14] | [15]
active: [11] 23.7 nM and 10.6 nM | [12] 26.6 nM and 13.3 nM

CCC(C(N)=O)N1CCCC1=O (configuration not stated)
inactive: [1] | [2] | [3] | [4] | [5] | [6] | [7] | [10] | [11] | [16] | [12] | [13] | [14]

CC1=C2[C@H]3OC(=O)[C@@H](C)[C@@H]3CC[C@@]2(C)C=CC1=O
inactive: [1] | [2] | [3] | [4] | [5] | [6] | [7] | [8] | [9] | [10] | [11] | [12] | [13] | [14] | [15]

CCCN1CCC[C@@H]2Cc3nc(N)ncc3C[C@H]21
inactive: [1] | [2] | [3] | [4] | [6] | [7] | [11] | [12] | [13] | [14]

CC1N=C(N)OC1c1ccccc1 (configuration not stated)
inactive: [1] | [2] | [3] | [4] | [5] | [6] | [7] | [8] | [9] | [10] | [11] | [16] | [12] | [13] | [14]

O=C(NC(O)C(Cl)(Cl)Cl)NC(O)C(Cl)(Cl)Cl (configuration not stated)
inactive: [1] | [2] | [3] | [4] | [6] | [7] | [8] | [9] | [10] | [11] | [16] | [12] | [13] | [14] | [15]

Cn1c(CCCC(=O)O)nc2cc(N(CCCl)CCCl)ccc21
inactive: [1] | [2] | [3] | [4] | [6] | [7] | [8] | [9] | [13] | [14]
active: [11] 26.6 µM | [16] 3.35 µM

N[C@@H](Cc1ccc(Oc2cc(I)c(O)c(I)c2)c(I)c1)C(=O)O
inactive: [1] | [2] | [3] | [4] | [6] | [7] | [10] | [11] | [16] | [12] | [13] | [14] | [15]

CCOc1cc(OP(=S)(OC)OC)nc(CC)n1
inactive: [1] | [2] | [3] | [4] | [6] | [7] | [8] | [9] | [11] | [16] | [12] | [13] | [14]

CCOC(=O)Nc1cccc(OC(=O)Nc2ccccc2)c1
inactive: [1] | [2] | [3] | [4] | [5] | [6] | [7] | [8] | [9] | [10] | [11] | [12] | [13] | [14] | [15]

CCc1cc(OC)c(C[C@H](C)N)cc1OC
active: [11] 63.7 µM | [16] 71.5 µM | [12] 63.7 µM
inactive: [1] | [2] | [3] | [4] | [5] | [6] | [7] | [8] | [9] | [13]

CCSC(=O)Cl
inactive: [1] | [2] | [3] | [4] | [5] | [6] | [7] | [8] | [9] | [11] | [16] | [12] | [13] | [19] | [14] | [15]

CCCCOC(C)=O
inactive: [1] | [2] | [3] | [4] | [5] | [6] | [7] | [10] | [11] | [16] | [12] | [13] | [14] | [15]

C=C(C)[C@H]1CN[C@H](C(=O)O)[C@H]1CC(=O)O
inactive: [1] | [2] | [3] | [4] | [5] | [6] | [7] | [8] | [9] | [10] | [13] | [14] | [15]

CCCC(C)C1(CC)C(=O)N=C(S)NC1=O (configuration not stated)
inactive: [1] | [2] | [3] | [4] | [5] | [6] | [7] | [8] | [9] | [11] | [16] | [12] | [13] | [14] | [15]
